# According to PubChem BioAssay AID504832 (National Center for Advancing Translational Sciences (NCATS), 2011):
# In all, about 310,000 compounds went through this assay and about 18,000 (5.8%) were called active. Not shown: some 22% with an inconclusive outcome. The sample holds actives, similar compounds and a random draw of the others, so the mix is not that of the screen. A number with no mark means an inactive call. Calls come from the whole dose curve; as a rule, active = well fitted inhibition curve with a large enough effect; inconclusive = small, poorly fitted or top-dose-only effect, or another doubt; inactive = no such curve, though single readings can be large or run the other way.
# Test: Primary qHTS for delayed death inhibitors of the malarial parasite plastid, 48 hour incubation
# Conditions: P. falciparum luciferase growth in erythrocytes; series mostly up to 28.7 µM; activity change, negative = inhibition: at the top concentration
# Summary of the method: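 Here the parasites carry a stable luciferase gene and grow inside erythrocytes in Albumax-based RPMI medium with compound for one erythrocytic cycle. Activity is scored as loss of luminescent signal.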
# % is set by controls: 0 for no effect and ±100 for the full control effect; potency is the fitted concentration of half-maximal effect.
SMILES,"activity change, negative = inhibition",Potency
CCOC(=O)c1sc(NC(=O)c2sc(C)nc2C)nc1C,19.2%,–
Cn1cccc1C(=O)NNC(=O)COc1ccc(Br)cc1,4.6%,–
CCN(CC)c1ccc(S(=O)(=O)N2CCCCC2)cc1NC(=O)C1=COCCO1,–,13.1 µM (active)
COc1cc(NC(=O)C2CC(c3ccccc3O)=NO2)c(OC)cc1Cl (centres undefined),-5.06%,–
Cc1cc(=O)n2nc(N3CCCC(C(=O)NCc4ccc(Cl)cc4)C3)sc2n1 (centres undefined),-7.33%,–
O=C(Nc1ccncc1)c1cc(-c2ccccn2)nc2ccc(Br)cc12,11.8%,–
Cc1ccc(S(=O)(=O)NCc2ccc(C(=O)NC3CCC(C)CC3)cc2)cc1 (centres undefined),-18.1%,–
CC(C)N(Cc1ccccc1)C(=O)COC(=O)c1ccccc1SCC(=O)N1CCCC1,1.56%,–
COc1ccc(CNC(=O)COC(=O)/C=C/c2ccc(S(=O)(=O)N3CCOCC3)cc2)cc1,2.73%,–
CC(OC(=O)CNC(=O)c1ccc(Cl)c([N+](=O)[O-])c1)C(=O)NCc1ccco1 (centres undefined),2.5%,–
CCCCOC(=O)Cn1c(=N)n(CCN(CC)CC)c2ccccc21,19.6%,–
O=C(CN1C(=O)NC2(CCCC2)C1=O)OCCOc1ccc(F)cc1,80.6%,–
CCOCC(=O)Nc1sc2c(c1C(=O)OCC)CCCC2,-25.5%,–
O=C(NCc1cccc(C(F)(F)F)c1)c1cccc(S(=O)(=O)N2CCN(Cc3ccccc3)CC2)c1,21.4%,–
O=C(NCc1ccc(Cl)c(Cl)c1)c1cccnc1,-4.1%,–
Cc1cc(Cl)c2oc(C(=O)NC(C)c3ccncn3)c(C)c2c1 (centres undefined),0%,–
O=C(N/N=C/c1ccc(O)c2ccccc12)c1cccnc1,-3.94%,–
CC(OC(=O)c1ccc(-n2cnnn2)cc1)C(=O)NCc1ccccc1 (centres undefined),-13.8%,–
CCOc1ccccc1N1CCN(C(=O)c2ccc3[nH]c(C)c(C)c3c2)CC1,-8.07%,–
Cc1cccc(C)c1OCCN1CCOCC1,12.2%,–
Cc1ccc2nc(-c3ccccn3)cc(C(=O)Nc3ccc4c(c3)OCO4)c2c1,-10.7%,–
COc1ccc(CCNC(=O)CSc2nnc(-c3cccc(F)c3)o2)cc1OC,-10.6%,–

SMILES,"activity change, negative = inhibition",Potency
CCN(CC)c1ccc(S(=O)(=O)N2CCOCC2)cc1NC(=O)CSc1cccc[n+]1[O-],-26.3%,–
Cc1ccc(OCC(=O)NC(C)c2ccccc2)cc1C (centres undefined),-4.35%,–
O=C(Nc1ccc2c(c1)OCO2)C1CC1(Cl)Cl (centres undefined),34.4%,–
COc1ccc(OCCNC(=O)c2cc(C3CC3)nc3c2cnn3C(C)C)cc1,–,13.1 µM (active)
O=C(CC1C(=O)NCCN1C(=O)c1ccc([N+](=O)[O-])cc1)Nc1cccc(Cl)c1 (centres undefined),2.97%,–
COc1cccc(NC(=O)CN(C)C(=O)CSCc2nc3scc(-c4cccs4)c3c(=O)[nH]2)c1,2.18%,–
O=C(NNc1c2ccccc2nc2ccccc12)c1cc2ccccc2cc1O,–,11.7 µM (active)
COc1ccc(CNc2cc(C)cc(C)c2)cc1OC,72.2%,–
COc1ccc(CNC(=O)C(=O)NCC2OCCN2C(=O)c2ccc(OC)cc2)cc1 (centres undefined),-15.6%,–
COCCOC(=O)C1=C(C)NC(=O)NC1c1ccc(Cl)cc1 (centres undefined),3.9%,–
C/C(CC(=O)Nc1ccc(N(C)C)cc1)=N\NC(=O)c1ccccc1F,139%,–
O=C(c1cn(-c2ccccc2)nc1-c1cccnc1)N1CCCCC1,-29.5%,–
CC1(C)CC(=O)C=C(Nc2ccccc2)C1,-13.2%,–
CN(C)C(=O)CCC(=O)N1CCCCC1C(=O)Nc1ccc(Oc2ccccc2F)cc1 (centres undefined),27.6%,–
COc1ccc(CCNC(=O)CN(c2ccccc2)S(C)(=O)=O)cc1OC,-2.55%,–
O=C(COc1ccc(Cl)cc1)Nc1ccc2oc(=O)ccc2c1,-2.67%,–
CC(C)C(=O)Nc1oc(-c2ccccc2)cc1C#N,–,1.85 µM (active)
CC1C(=O)C(C)C(c2ccc(O)cc2)NC1c1ccc(O)cc1 (centres undefined),–,6.57 µM (active)
CCCCCCSc1ccc([C@@H]2[C@@H]3C(=O)N(CC)C(=O)[C@@H]3[C@]3(C(=O)OC)CCCCN23)cc1OC,–,1.85 µM (active)
O=C(c1c(F)cccc1Cl)N1CCN(c2ccccn2)CC1,8.9%,–
Cc1nc(-c2ccc(F)cc2)c(CC(=O)N2CCN(S(=O)(=O)c3ccc(F)cc3)CC2)s1,-11.8%,–
O=C(NC1CCCCC1)C1CCC(CNS(=O)(=O)c2ccccc2)CC1 (centres undefined),7.51%,–

SMILES,"activity change, negative = inhibition",Potency
CC(C)OC(=O)c1ccc(COc2ccc3ccc(=O)oc3c2)o1,22%,–
O=C(OCc1nnc(-c2ccccc2)o1)c1cc(=O)[nH]c2ccccc12,-27.5%,–
COc1ccc(C(=O)NC(C)CCc2ccccc2)c(OC)c1 (centres undefined),-23.8% [at 0.00184 µM],–
Cc1occc1C(=O)NC1CCCN(Cc2ccc(CC(C)C)cc2)C1 (centres undefined),-22.7%,–
COc1ccc(Nc2nc(NCc3ccco3)nc(N/N=C/c3ccccc3Cl)n2)cc1,–,10.4 µM (active)
COc1ccc(CCNC(=O)CCC(=O)NC2CCCCC2)cc1OC,-8.53%,–
COc1ccc(NC(=S)NCCNC(C)=O)cc1,6.26%,–
CCc1ccc(OC(C)C(=O)Nc2ccc(S(=O)(=O)Nc3cc(C)on3)cc2)cc1 (centres undefined),9.01%,–
CCOC(=O)CSc1nc2c(c(=O)n(Cc3ccccc3Cl)c(=O)n2C)n1C,-9.46%,–
COc1ccc(CCNS(=O)(=O)c2ccc(C(=O)NCc3ccco3)cc2)cc1OC,-3.53%,–
Cc1coc2c(O)cc3c(c12)OC1(N2CCCCC2)C(=O)NCCCC31 (centres undefined),–,11.7 µM (active)
CCOc1ccc(C(O)Cn2c(=N)n(CCN3CCCCC3)c3ccccc32)cc1 (centres undefined),–,4.65 µM (active)
CCC(=O)Nc1ccc(C(=O)NNC(=O)c2ccc(Cl)cc2)cc1,0%,–
CN(Cc1ccccc1)c1nc2c(c(=O)[nH]c(=O)n2C)n1CCSc1nc2ccccc2[nH]1,–,8.28 µM (active)
COc1ccc(S(=O)(=O)NCC(c2ccco2)N2CCOCC2)cc1 (centres undefined),-6.97%,–
COc1ccc(CNCCCO)cc1OC,3.57%,–
CCCCn1c(N)c(N(CC(C)C)C(=O)CN(C)S(=O)(=O)c2ccc(F)cc2)c(=O)[nH]c1=O,-18.4%,–
O=C(COC(=O)Cc1ccccc1F)NNC(=O)c1ccc(Cl)cc1,37.3%,–
O=C(Nc1ccc(C(F)(F)F)cc1)c1cccc(-n2cnnn2)c1,–,10.4 µM (active)
O=C(CN1CCCCCC1)Nc1c(Cl)cc(Cl)cc1Cl,54.7%,–
